Bioassay records (PubChem)
IL1B secr inh: inhibitors of inflammasome signaling (IL-1 beta secretion) | THP-1 LPS/ATP IL-1B secretion, AlphaLISA, 16 h; active compounds read low | 4.7% of 360,000 active | activity change, % at 57.5 µM | AID 743279; in the data active = activity change below about -50%; inconclusive = mostly about -30% to -49%; also: % is scaled to controls: 0 for no effect and ±100 for the full control effect
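Secreted IL-1B measured by AlphaLISA bead assay after 16 h compound exposure of THP-1 cells; compounds (final up to 57.5 uM) added 1 h before LPS (250 ng/mL) and ATP (1.25 mM) stimulation; lower signal means less secretion.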
TGFb SMAD3 inh: TGF-b pathway inhibition | HepG2 CAGA-GFP TGF-b/SMAD3 reporter, GFP fluorescence, 18 h; TGF-beta stimulated, 500 pg/mL final | Potency, µM (highest dose often 46.1 µM), for the others: top-dose activity, negative = inhibition, usual class: inhibitors | 1.2% of 410,000 active | AID 588855; also: potency is read from the fitted curve at half-maximal effect; % is scaled to controls: 0 for no effect and ±100 for the full control effect; nearly all actives have a fitted effect of over 65% in size
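Read-out: total well GFP (ex488/em500-530) summed from mean per-cell fluorescence. Cells: HEPG2 CAGA-GFP, 1% FBS DMEM, 18 h at 37 degrees C with 500 pg/mL final TGF-beta. Unstimulated wells served as the full-inhibition control; stimulated DMSO wells = 0%.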
TDP1 block: inhibitors of human tyrosyl-DNA phosphodiesterase TDP1; recombinant TDP1, AlphaScreen DNA substrate cleavage; Q9NUW8; AID 485290; 0.28% of 350,000 active; Potency, µM (highest dose often 130 µM), inactives show top-dose activity change, negative = inhibition, usual class: inhibitors; also: potency is read from the fitted curve at half-maximal effect; % is scaled to controls: 0 for no effect and ±100 for the full control effect; nearly all actives have a fitted effect of over 40% in size
Target sequence (Q9NUW8 whole entry, looked up): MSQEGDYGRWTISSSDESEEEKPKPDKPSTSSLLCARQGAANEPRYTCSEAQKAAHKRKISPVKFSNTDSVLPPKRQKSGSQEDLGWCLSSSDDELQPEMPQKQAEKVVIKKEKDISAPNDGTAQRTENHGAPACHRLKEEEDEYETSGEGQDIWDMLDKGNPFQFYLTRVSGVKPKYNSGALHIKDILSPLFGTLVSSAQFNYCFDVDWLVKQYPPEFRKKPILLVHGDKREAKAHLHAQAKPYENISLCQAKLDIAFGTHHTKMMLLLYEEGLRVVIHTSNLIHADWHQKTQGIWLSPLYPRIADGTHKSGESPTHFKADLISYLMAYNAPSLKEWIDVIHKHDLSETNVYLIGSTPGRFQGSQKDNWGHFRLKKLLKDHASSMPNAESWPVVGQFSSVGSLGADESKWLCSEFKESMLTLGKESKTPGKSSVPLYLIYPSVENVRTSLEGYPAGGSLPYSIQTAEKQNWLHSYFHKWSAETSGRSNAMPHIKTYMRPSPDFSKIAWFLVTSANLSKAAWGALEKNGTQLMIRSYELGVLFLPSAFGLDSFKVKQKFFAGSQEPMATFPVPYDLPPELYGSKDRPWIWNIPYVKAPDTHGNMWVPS
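Steps: enzyme plus compound, 15 min RT; add biotin/phosphotyrosine-FITC oligonucleotide (15 nM final), react 5 min; add donor/acceptor beads (10 ug/ml final), 10 min; read AlphaScreen. Tdp1 at 1 nM final.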
TDP1 cell noCPT: qHTS for Inhibitors of human tyrosyl-DNA phosphodiesterase 1 (TDP1): qHTS in cells in absence of CPT; DT40 Tdp1-/- hTDP1 cells, no CPT, ATP luminescence, 48 h; Potency, µM (doses to about 46.2 µM), for the others: at the top dose activity change, negative = growth inhibition, actives largely listed as inhibitors; 15% of 420,000 active; AID 686978, 2013; also: potency is read from the fitted curve at half-maximal effect; % is scaled to controls: 0 for no effect and ±100 for the full control effect; nearly all actives have a fitted effect of over 55% in size
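Compound effects on proliferation are scored in DT40 Tdp1-/-;hTDP1 cells in the absence of CPT. ATP levels (CellTiter-Glo luminescence) are recorded after a ≥48 hr, 37 °C incubation.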
HepG2 tox: HepG2 cytotoxicity, counter-screen for TGF-b inhibitors; Potency, µM (doses to about 46.1 µM), for the others: at the highest dose activity change, negative = cytotoxicity, most hits filed as cytotoxic; AID 588856; 0.76% of 410,000 active; HepG2 CAGA-GFP viability, ATP luminescence, 18 h; also: potency is read from the fitted curve at half-maximal effect
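CellTiter-Glo luminescence gave cytotoxicity after 18 hours at 37 degrees C. The cells were HepG2 CAGA-GFP in 1% FBS DMEM, stimulated with 500 pg/mL TGF-beta after compound addition. %Activity was normalised to no-cell wells (complete cell-killing) and DMSO (no toxicity), and curves were fitted and classified.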
TDP1 cell CPT: growth inhibition of DT40 Tdp1-/-;hTDP1 cells with camptothecin (screen for TDP1 inhibitors); chicken DT40 Tdp1-/-;hTDP1 cells + 20 nM CPT, ATP luminescence, 48 h; Potency, µM (top dose mostly 46.2 µM), without a hit: at the highest dose activity change, negative = growth inhibition, hits mostly inhibitors; 12% of 420,000 active; AID 686979; also: potency is read from the fitted curve at half-maximal effect; % is scaled to controls: 0 for no effect and ±100 for the full control effect; nearly all actives have a fitted effect of over 55% in size
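Cell growth measured by CellTiter-Glo luminescence after a minimum 48 h, 37 C compound exposure with 20 nM CPT in Tdp1-knockout DT40 cells stably expressing hTDP1, seeded 400/well; qHTS titration format.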
Active calls of the source: *; u = inconclusive; x = no result given; [ ] = remark or other dose. Shown are actives, neighbours in structure and some others; about 19% of the full set was active somewhere. Unless noted, calls follow the shape of the dose curve; as a rule, active = well fitted curve in the direction sought with a large enough effect; inconclusive = small, poorly fitted or top-dose-only effect, or another doubt; inactive = no such curve, though single readings can be large; an effect the other way counts as inactive or inconclusive.

SMILES	IL1B secr inh	TGFb SMAD3 inh	TDP1 block	TDP1 cell noCPT	HepG2 tox	TDP1 cell CPT
COC(=O)CCN1CCN(S(=O)(=O)c2ccc3c(c2)OCCO3)CC1	6	-7%	0%[56.1 µM]	-2%	-1%	-17%
CCCCCCC[n+]1ccc(C)c2ccccc21	x	u	x	0.45µM*	-4%	0.45µM*
COc1ccc2c(c1)NC(c1cccnc1)=NC(c1ccc(F)cc1)=N2	x	10%	7%	9.2µM*	1%	15µM*
C#CCn1c(=NC(=O)c2cccs2)sc2cccc(OCC)c21	43	-4%	7%	21µM*	-24%	-25%
CN(c1ccccc1)S(=O)(=O)c1cccc(C(=O)Nc2cccc(C(=O)NC3CC3)c2)c1	9	4%	-3%	u	3%	u
CCc1ccc(-n2cc(-c3ccc(F)cc3)[n+]3c2SCCC3)cc1	-91*	-15%	3%	1.8µM*	-36%	4.6µM*
COc1ccccc1CNC(=O)Cn1ncc2c3ccccc3n(Cc3ccccc3C)c2c1=O	x	-1%	0%	16µM*	-13%	7.3µM*
COc1cccc(/C=C/C(=O)OCC(=O)c2ccc(C)c(C)c2)c1OC	-5	-3%	-4%	26µM*	-2%	-28%
CCOc1ccc(CNC(=O)C2CCN(C(=O)N3CC(CC)Oc4ccccc43)CC2)cc1 (stereo not given)	x	-14%	-6%	23µM*	-24%	15µM*
O=C(C1CCN(S(=O)(=O)c2ccc(Cl)cc2)CC1)N1CCN(c2ccccn2)CC1	-15	1%	2%	-9%	2%	-11%
CC(C)C[C@@H](CC(=O)N[C@@H](CCC(=O)O)CC(=O)O)NC(=O)[C@@H]1CCCC[C@H]1NC(=O)C[C@H](CCCN)NC(=O)C[C@H](Cc1ccccc1)NC(=O)[C@@H]1CCCC[C@H]1N	x	x	6%	x	x	x
COc1ccc(-c2coc3c(C(=O)NCc4ccc(OC)c(OC)c4)cccc23)c(C)c1	-21	-13%	x	6.5µM*	-7%	8.2µM*
O=S1(=O)c2c(Oc3cccc4ccccc34)cccc2OC(COCc2ccccc2)CN1C1CCCC1 (stereo not given)	22	-6%	x	6.5µM*	-3%	6.5µM*
Cc1cccc(CCNC(=O)c2sc3nc4n(c(=O)c3c2C)CCCC4)c1	x	5%	6%	u	-42%	18µM*
O=C(CSc1nc(-c2ccco2)cc(C(F)(F)F)n1)NCCN1CCOCC1	8	1%	2%	u	2%	-20%
Cc1c(C(=O)NCc2cccs2)sc(=O)n1Cc1ccc(S(=O)(=O)N(C)C)cc1	-20	-15%	x	23µM*	-6%	u
CC(=O)Nc1ccc(NC(=O)C2(C)Cc3c(-c4cccc(C(N)=O)c4)ccnc3O2)cc1 (stereo not given)	7	18%	x	-9%	-1%	9%
Nc1c(C(=O)O)sc2nc(-c3ccccc3)cc(-c3ccc(Cl)cc3)c12	-5	-28%	71µM*	-19%	-25%	-13%
COc1cccc(NC(=O)N(C2CCCCC2)C(C)c2cccs2)c1 (stereo not given)	2	18%	-2%	13µM*	3%	10µM*
Cc1nc(NC(C)c2ccccc2)sc1C(=O)Nc1ccccc1 (stereo not given)	-52*	-9%	6%	-21%	-1%	u
CCNc1nc2c(c(=O)[nH]c(=O)n2C)n1CCCc1ccccc1	7	6%	x	-30%	9%	2%
CC1CCc2nc3ncn(Cc4ccccc4C#N)c(=O)c3cc2C1 (stereo not given)	x	-14%	9%	u	-20%	u
